Experimental data as given in the supplement of paper PMC10849652.
About 8,800 targets were measured; listed, in parts, are those with a hit and a random draw of the rest. About 0.5% of all pairs of compound and target were hits.

Compound: CNc1nc(-c2ccc3c(N)n[nH]c3c2)cc(N2C[C@@H](C(=O)NC3CCCCC3)CC[C@H]2C)n1
Assay: log2 fold change, soluble protein after heating vs DMSO (PISA); higher = thermal stabilisation; K562 lysate, 10 uM; active = over 0.2 and 3.5 SD of the protein, either way, in both replicates (recomputed)
Summary of the method: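 Following dounce homogenisation of K562 pellets in PBS pH 7.4 with 1 mM MgCl2, crude extract at 1 mg/mL protein was incubated for 30 min with 10 μM compound. Aliquots were then heated for 3 min over 48°C-58°C and pooled, NP-40 was added to 0.5% at 4°C, and soluble protein was recovered as the supernatant at 21,000xg for 90 min. Channel-sum-equalised TMTpro 16plex LC-MS/MS quantified this protein. Each value, from duplicates, is a log-two fold change in thermal stability relative to solvent controls.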

Sequence of UniProt Q9BTU6 (Q9BTU6 whole entry, looked up): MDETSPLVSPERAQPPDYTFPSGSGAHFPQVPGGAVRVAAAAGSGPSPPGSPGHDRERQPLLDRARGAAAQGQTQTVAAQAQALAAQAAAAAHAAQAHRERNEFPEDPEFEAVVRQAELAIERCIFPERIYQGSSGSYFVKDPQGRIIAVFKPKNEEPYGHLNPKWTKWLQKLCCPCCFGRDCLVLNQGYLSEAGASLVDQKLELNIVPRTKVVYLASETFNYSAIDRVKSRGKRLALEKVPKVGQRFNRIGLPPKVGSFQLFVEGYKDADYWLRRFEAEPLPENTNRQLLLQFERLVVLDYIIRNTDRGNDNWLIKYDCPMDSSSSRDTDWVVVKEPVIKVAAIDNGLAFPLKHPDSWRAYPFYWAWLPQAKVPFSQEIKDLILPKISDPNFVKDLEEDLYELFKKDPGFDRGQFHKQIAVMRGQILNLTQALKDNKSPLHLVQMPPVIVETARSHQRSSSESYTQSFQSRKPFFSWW
Sequence of UniProt Q5VU43 (Q5VU43 whole entry, looked up): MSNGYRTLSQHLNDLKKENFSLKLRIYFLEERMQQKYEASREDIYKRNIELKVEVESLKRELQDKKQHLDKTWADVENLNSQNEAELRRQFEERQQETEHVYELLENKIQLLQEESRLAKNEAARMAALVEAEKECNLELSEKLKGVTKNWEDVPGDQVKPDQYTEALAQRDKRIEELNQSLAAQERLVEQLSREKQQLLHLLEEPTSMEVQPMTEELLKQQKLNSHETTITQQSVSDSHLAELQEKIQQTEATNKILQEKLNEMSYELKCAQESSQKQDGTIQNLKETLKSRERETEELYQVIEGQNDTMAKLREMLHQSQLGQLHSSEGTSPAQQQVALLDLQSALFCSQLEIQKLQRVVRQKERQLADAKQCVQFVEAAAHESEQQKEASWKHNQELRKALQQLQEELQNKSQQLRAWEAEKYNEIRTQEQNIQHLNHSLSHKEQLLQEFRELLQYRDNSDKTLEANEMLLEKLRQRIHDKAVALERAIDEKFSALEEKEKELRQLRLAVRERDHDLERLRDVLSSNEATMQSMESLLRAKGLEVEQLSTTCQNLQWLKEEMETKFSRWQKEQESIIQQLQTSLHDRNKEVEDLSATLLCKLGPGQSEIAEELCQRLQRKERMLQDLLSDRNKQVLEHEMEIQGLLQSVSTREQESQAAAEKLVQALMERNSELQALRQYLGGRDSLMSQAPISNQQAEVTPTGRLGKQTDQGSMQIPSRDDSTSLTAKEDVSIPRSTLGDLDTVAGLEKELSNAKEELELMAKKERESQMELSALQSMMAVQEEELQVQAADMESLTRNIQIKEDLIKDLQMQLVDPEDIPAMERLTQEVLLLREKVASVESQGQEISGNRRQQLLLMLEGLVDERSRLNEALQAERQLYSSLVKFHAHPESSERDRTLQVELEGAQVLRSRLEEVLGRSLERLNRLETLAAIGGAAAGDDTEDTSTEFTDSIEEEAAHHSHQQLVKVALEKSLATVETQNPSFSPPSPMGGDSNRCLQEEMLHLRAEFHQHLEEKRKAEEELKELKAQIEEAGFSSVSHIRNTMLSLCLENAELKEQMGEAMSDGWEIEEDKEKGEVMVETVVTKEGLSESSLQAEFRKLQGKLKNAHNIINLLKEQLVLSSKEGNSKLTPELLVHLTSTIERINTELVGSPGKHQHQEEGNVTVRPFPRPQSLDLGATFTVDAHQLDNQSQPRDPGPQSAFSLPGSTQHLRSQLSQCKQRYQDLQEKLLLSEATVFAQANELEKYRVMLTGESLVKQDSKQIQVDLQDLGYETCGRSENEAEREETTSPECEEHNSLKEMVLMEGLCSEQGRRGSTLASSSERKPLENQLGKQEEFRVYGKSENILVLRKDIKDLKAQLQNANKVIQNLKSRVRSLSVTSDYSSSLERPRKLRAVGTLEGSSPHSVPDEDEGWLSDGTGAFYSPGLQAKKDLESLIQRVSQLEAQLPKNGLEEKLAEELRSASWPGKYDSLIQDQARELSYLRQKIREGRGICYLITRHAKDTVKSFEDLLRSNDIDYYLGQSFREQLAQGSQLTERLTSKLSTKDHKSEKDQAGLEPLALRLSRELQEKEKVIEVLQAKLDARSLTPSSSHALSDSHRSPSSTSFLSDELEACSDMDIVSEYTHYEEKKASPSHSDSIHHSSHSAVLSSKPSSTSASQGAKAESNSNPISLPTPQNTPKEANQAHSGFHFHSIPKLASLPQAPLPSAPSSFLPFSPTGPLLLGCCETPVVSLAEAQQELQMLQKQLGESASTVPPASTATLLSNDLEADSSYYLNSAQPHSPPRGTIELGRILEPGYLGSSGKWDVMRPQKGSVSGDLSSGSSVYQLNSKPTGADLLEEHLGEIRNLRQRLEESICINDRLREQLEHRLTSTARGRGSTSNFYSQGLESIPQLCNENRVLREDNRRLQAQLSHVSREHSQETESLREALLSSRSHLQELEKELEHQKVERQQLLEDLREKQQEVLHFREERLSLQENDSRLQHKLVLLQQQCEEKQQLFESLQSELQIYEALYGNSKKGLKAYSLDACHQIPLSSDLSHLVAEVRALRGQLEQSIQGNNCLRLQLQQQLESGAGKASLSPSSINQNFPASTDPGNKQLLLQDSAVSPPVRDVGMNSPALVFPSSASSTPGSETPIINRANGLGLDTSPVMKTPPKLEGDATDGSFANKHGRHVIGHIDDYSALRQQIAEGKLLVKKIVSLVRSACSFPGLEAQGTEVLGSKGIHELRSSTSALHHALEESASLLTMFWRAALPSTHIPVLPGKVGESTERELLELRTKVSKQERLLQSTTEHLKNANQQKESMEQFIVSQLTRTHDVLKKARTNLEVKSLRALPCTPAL
Sequence of UniProt Q8WUM4 (Q8WUM4 whole entry, looked up): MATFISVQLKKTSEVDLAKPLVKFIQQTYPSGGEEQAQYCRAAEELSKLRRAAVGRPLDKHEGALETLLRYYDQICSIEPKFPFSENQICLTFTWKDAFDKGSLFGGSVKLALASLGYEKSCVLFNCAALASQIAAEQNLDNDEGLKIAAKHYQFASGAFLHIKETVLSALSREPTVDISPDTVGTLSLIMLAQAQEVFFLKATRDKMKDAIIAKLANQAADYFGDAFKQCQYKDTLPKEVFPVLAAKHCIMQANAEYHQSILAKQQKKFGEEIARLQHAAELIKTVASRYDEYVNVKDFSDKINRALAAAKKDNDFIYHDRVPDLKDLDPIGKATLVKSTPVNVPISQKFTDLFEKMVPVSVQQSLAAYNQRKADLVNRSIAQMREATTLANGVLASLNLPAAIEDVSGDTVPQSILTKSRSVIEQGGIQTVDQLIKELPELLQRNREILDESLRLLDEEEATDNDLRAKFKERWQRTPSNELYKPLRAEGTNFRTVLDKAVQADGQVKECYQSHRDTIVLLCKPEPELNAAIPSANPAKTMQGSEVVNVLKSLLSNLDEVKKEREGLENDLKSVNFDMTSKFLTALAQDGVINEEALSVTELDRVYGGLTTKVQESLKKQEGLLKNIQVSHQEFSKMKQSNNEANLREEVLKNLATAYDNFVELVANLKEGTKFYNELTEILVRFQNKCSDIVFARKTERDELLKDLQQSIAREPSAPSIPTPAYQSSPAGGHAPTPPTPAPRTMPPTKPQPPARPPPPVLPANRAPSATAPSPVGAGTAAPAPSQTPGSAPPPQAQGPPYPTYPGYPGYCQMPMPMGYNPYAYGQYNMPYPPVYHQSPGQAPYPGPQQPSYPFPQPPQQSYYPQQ
Sequence of UniProt P54278 (P54278 whole entry, looked up): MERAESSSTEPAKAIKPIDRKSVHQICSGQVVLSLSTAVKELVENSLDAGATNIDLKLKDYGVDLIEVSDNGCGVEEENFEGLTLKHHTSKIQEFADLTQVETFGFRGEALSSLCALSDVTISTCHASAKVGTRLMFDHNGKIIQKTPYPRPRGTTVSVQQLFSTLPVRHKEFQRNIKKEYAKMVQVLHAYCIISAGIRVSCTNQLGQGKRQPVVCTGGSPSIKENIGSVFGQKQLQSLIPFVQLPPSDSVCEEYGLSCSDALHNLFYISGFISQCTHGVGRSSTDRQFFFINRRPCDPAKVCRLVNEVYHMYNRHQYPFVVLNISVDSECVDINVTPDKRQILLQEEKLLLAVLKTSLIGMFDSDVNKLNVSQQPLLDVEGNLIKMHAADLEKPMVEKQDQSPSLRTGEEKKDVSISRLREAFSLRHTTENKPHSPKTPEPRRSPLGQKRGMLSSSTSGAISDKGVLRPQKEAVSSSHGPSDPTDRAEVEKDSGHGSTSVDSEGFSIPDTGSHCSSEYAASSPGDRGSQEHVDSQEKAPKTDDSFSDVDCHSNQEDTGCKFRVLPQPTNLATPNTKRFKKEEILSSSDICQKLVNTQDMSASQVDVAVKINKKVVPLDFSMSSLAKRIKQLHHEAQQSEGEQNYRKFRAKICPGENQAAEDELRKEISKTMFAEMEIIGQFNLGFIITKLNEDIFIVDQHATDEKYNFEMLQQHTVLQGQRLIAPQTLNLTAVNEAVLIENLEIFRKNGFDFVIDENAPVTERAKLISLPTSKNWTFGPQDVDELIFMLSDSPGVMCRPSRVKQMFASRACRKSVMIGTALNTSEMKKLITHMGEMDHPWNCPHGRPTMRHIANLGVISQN
Sequence of UniProt P28065 (P28065 whole entry, looked up): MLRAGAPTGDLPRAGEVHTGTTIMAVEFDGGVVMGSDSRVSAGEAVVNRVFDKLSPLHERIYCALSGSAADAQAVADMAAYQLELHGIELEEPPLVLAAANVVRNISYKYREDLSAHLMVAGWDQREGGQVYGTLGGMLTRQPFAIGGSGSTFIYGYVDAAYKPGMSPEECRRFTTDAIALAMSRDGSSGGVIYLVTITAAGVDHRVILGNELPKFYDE
Sequence of UniProt Q8N4L2 (Q8N4L2 whole entry, looked up): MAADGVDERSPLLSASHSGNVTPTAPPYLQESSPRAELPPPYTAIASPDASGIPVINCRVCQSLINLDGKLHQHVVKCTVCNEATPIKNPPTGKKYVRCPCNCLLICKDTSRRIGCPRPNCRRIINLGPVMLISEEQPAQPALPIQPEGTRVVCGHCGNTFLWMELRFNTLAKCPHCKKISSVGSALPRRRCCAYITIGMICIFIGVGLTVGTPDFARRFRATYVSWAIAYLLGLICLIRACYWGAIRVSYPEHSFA

Target | log2 fold change
PUS1 (UniProt Q9Y606) | -0.029 (inactive)
PTPN23 (UniProt Q9H3S7) | 0.016 (inactive)
PDCD6IP (UniProt Q8WUM4) | -0.042 (inactive)
PMS2 (UniProt P54278) | 0.103 (inactive)
PSTPIP2 (UniProt Q9H939) | 0.026 (inactive)
PUM1 isoform 3 (UniProt Q14671) | -0.023 (inactive)
PICALM (UniProt Q13492) | -0.033 (inactive)
PTPN1 (UniProt P18031) | -0.033 (inactive)
PPP2R5C isoform 5 (UniProt Q13362) | -0.048 (inactive)
POLD3 (UniProt Q15054) | -0.03 (inactive)
PIP4K2A (UniProt P48426) | -0.035 (inactive)
PDS5A (UniProt Q29RF7) | -0.054 (inactive)
PFN1 (UniProt P07737) | -0.024 (inactive)
PLXNB2 (UniProt O15031) | 0.027 (inactive)
PFAS (UniProt O15067) | 0 (inactive)
PITRM1 isoform 2 (UniProt Q5JRX3) | -0.029 (inactive)
PPP1R8 (UniProt Q12972) | 0.044 (inactive)
PLEKHF1 (UniProt Q96S99) | -0.033 (inactive)
PRKACB isoform 2 (UniProt P22694) | 0.118 (inactive)
PIP4K2C (UniProt Q8TBX8) | -0.07 (inactive)

Target | log2 fold change
PDPK1 (UniProt O15530) | 0.501 (active)
PIK3C3 (UniProt Q8NEB9) | -0.046 (inactive)
PHOSPHO2 (UniProt Q8TCD6) | -0.008 (inactive)
PFKP (UniProt Q01813) | -0.016 (inactive)
PHKG2 (UniProt P15735) | 0.033 (inactive)
PPCDC (UniProt Q96CD2) | -0.054 (inactive)
PDE2A (UniProt O00408) | 0.028 (inactive)
PRKCB isoform 2 (UniProt P05771) | 0.03 (inactive)
PIP4P2 (UniProt Q8N4L2) | 0.062 (inactive)
PHKA1 (UniProt P46020) | -0.029 (inactive)
PIK3R2 (UniProt O00459) | -0.009 (inactive)
PSMB9 (UniProt P28065) | 0.31 (inactive)
PHACTR4 isoform 2 (UniProt Q8IZ21) | 0.1 (inactive)
PI4K2A (UniProt Q9BTU6) | 0.012 (inactive)
PDE4DIP isoform 4 (UniProt Q5VU43) | 0.036 (inactive)
PDXDC1 (UniProt Q6P996) | 0.088 (inactive)
PPIL2 (UniProt Q13356) | 0.056 (inactive)
PRRC2A (UniProt P48634) | -0.012 (inactive)
PCBP3 (UniProt P57721) | 0.042 (inactive)
